FLuc modulator = inhibits or activates purified firefly luciferase, miR-21 counter-screen; AID 588342; Potency, µM (doses to about 57.5 µM), without a hit: at the highest dose activity change, negative = inhibition, actives largely listed as inhibitors; purified FLuc, Km substrates, luminescence inhibition; 6.9% of 360,000 active;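 note: plate controls were vehicle for no effect and reference inhibitor for full effect; nearly all actives have a fitted effect of over 55% in size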
Target sequence (P08659 whole entry, looked up): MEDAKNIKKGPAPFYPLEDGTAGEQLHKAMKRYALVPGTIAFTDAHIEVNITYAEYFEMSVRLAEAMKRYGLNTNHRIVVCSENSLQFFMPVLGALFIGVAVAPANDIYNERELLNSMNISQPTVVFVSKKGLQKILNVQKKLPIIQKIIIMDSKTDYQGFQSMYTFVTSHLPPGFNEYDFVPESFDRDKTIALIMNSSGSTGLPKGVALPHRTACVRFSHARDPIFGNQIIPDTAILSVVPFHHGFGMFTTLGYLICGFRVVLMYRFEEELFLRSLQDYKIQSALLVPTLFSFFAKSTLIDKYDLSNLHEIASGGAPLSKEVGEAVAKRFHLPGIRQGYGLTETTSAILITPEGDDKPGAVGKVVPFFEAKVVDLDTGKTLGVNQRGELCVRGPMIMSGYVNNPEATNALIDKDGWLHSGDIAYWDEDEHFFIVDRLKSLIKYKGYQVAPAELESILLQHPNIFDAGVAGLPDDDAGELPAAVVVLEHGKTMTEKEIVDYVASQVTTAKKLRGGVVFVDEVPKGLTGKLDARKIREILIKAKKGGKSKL
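Biochemical qHTS of compounds, final roughly 60 µM downward over six points, against 10 nM purified firefly luciferase using Km concentrations of substrates (10 uM D-luciferin, 10 uM ATP) in Tris acetate pH 7.5 buffer; luminescence output.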
NPC1 promoter act = activates the NPC1 promoter | Potency, µM (series often up to 9.22 µM), for the others: top-dose activation, most hits filed as activators | 2.4% of 320,000 active | Huh7 NPC1 promoter luciferase reporter, 24 h | AID 485313; note: % of control where 0% means no effect; nearly all actives have a fitted effect of over 60% in size
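In 1536-well qHTS, Huh7 cells harboring an NPC1 promoter–luciferase construct received compound for 24 h; activation was quantified by luminescence following luciferase reagent addition.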
ELG1 genotoxic = genotoxicity induction in ELG1-luciferase HEK293T cells | AID 504466 | 1.3% of 330,000 active | Potency, µM (titrated, usually from 46 µM), inactives show at the top dose activity change, positive = activation, most hits filed as activators | HEK293T ELG1-luciferase reporter, luminescence, 16 h; note: % of control where 0% means no effect; nearly all actives have a fitted effect of over 60% in size
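Quantitative HTS format in 1536-well plates. HEK293T ELG1-luciferase reporter cells receive test compound and are incubated 16 hr at 37 °C, 5% CO2; ONE-Glo added, 30 min room temperature, then luminescence read.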
Luc counter = blocks Kinase-Glo luciferase, a counter-screen artifact; Q27757; Kinase-Glo luciferase, ATP luminescence, 8 min; Potency, µM (highest dose often 38.3 µM), without a hit: at the highest dose activity change, negative = inhibition, hits mostly inhibitors; 0.28% of 200,000 active; note: % is set by controls: 0 for no effect and ±100 for the full control effect; nearly all actives have a fitted effect of over 60% in size
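Compounds were added to a substrate mix at pH 7.2 (50 mM imidazole, 10 uM ATP, within the enzyme's linear range), followed by Kinase-Glo detection reagent; luminescence was measured after 8 minutes at ambient temperature.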
Rab9 promoter act = Rab9 promoter activation | Potency, µM (highest dose often 9.22 µM), without a hit: at the highest dose activation, negative = inhibition, actives largely listed as activators | 2.8% of 320,000 active | Huh7 Rab9 promoter-luciferase reporter, luminescence, 24 h | AID 485297; note: % of control where 0% means no effect; nearly all actives have a fitted effect of over 60% in size
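Quantitative HTS format; Huh7 Rab9-luciferase reporter cells (1500/well) receive compound 2 h post-plating, incubate 24 h at 37 °C, then get luciferase reagent for 10 min before luminescence reading.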
SMN2 splice enh = SMN2 splice variant enhancement. HEK293 SMN2-luciferase splicing reporter, luminescence, 30-36 h. Potency, µM (titrated, usually from 46.1 µM), without a hit: top-dose activity change, positive = activation, actives largely listed as activators. 2.8% of 210,000 active. AID 1458; note: % of control where 0% means no effect; nearly all actives have a fitted effect of over 55% in size
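HEK293 cells carry an SMN2 […]–luciferase reporter in which exon 7 inclusion puts luciferase in frame. Cells were plated 10-12 h before compound addition, then incubated 30-36 h at 37C. ONE-Glo luminescence was read; sodium butyrate at 4.5 mM final served as control.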
* hit, by the source's call; ? = inconclusive; . = no result shown; [ ] = remark or other dose. A selection: hits, their analogues and other compounds. The true share with any hit is near 7.4%. Calls come from the whole dose curve; as a rule, active = well fitted curve in the direction sought with a large enough effect; inconclusive = small, poorly fitted or top-dose-only effect, or another doubt; inactive = no such curve, though single readings can be large; an effect the other way counts as inactive or inconclusive. Potency is the fitted concentration of half-maximal effect.

SMILES	FLuc modulator	NPC1 promoter act	ELG1 genotoxic	Luc counter	Rab9 promoter act	SMN2 splice enh
CC(C)CCN(C(=O)c1ccc(Br)cc1)c1c(N)n(Cc2ccccc2)c(=O)[nH]c1=O	7%	-3%	1%	.	3%	.
CCCCn1c(N)c(N(CCOC)C(=O)c2nn(CC)c(=O)c3ccccc23)c(=O)[nH]c1=O	1%	2%	-12%	.	-2%	.
CC(C)(C)C(=O)Nc1nnc2n1CCS2	0%	.	.	.	.	.
Cc1ccc2ncc(C(=O)Nc3cccc(C(F)(F)F)c3)c(=O)n2c1	0%	.	.	.	.	-6%
Cc1cc(Cl)ccc1C(=O)C1CCCN(C(=O)/C=C/c2cnn(C)c2)C1 (centres undefined)	3%	-2%	-2%	0%	-5%	.
COc1ccccc1NC(=O)c1oc2ccccc2c1NC(=O)c1ccco1	-1%	-2%	7%	-3%	0%	-25%
COc1cccc(C(=O)NC(=S)Nc2ccc(N(C)C)cc2)c1	12µM*	?	?	0%	3.5µM*	11µM*
CC(C)C(=O)Nc1cccc(NC(=O)c2cccc(F)c2)c1	1%	1%	-5%	-1%	5%	3%
COc1ccc(C(=O)N/N=C\c2coc3ccccc3c2=O)cc1	4.8µM*	-3%	-7%	.	-5%	.
Cc1ccc(NC(=O)c2ncoc2-c2ccco2)cc1Cl	11µM*	.	.	.	.	.
Cc1c(O)ccc(-c2n[nH]c(C(=O)O)c2-c2nc3ccccc3s2)c1O	17µM*	0%	13%	.	16%	.
O=C(NCC1CCCCC1)c1cc2ccccc2cc1O	12µM*	?	0%	.	27%	.
COC(=O)c1ccc2nc(-c3ccc(S(C)(=O)=O)cc3)cn2c1	24µM*	?	9%	-15%	?	4%
CC(=O)N1c2ccc(S(=O)(=O)N3CCN(c4ccc(C)cc4C)CC3)cc2CC1C (centres undefined)	-2%	.	.	.	.	.
O=C(Nc1nccs1)C(=O)c1c[nH]c2ccccc12	7.6µM*	?	8.2µM*	-6%	3.2µM*	?
COc1ccc(C2=NN(S(C)(=O)=O)C(c3cccs3)C2)cc1 (centres undefined)	11µM*	3.5µM*	?	-27%	0.89µM*	.
CC(=O)Nc1ccc(NC(=O)c2cc(-c3ccccc3)nc3ccccc23)cc1	?	12%	-10%	.	7%	.
CC1=NN(c2ccccc2)C(=O)/C1=C/N(C)C	-17%	-3%	0%	.	-1%	.
COc1ccccc1C(=O)NNC1=NS(=O)(=O)c2ccccc21	?	1%	0%	.	3%	.
COc1ccc(C(=O)Nc2ccccc2C(=O)Nc2cc(C)ccn2)cc1	1.3µM*	1.8µM*	17%	.	3.5µM*	.
CCc1cc(=S)n2c([nH]c3ccccc32)c1C#N	24µM*	0%	-17%	.	-8%	.
CN(C)/N=C/c1ccc(OS(=O)(=O)c2ccccc2)cc1	21µM*	3.5µM*	8.2µM*	-10%	2.8µM*	.
O=C(/C=C/Nc1ccccc1)c1ccc(Oc2ncccn2)cc1	2.1µM*	1.4µM*	?	-25%	2.2µM*	?
Cc1ccc(-n2[nH]c(C)c(/C=C3/C=Nc4ccccc43)c2=O)cc1C	-2%	16%	12%	-1%	-1%	18µM*
CCc1ccc(OC(=O)c2ccn(CC)n2)cc1	15µM*	0%	3%	-20%	3%	3%
SMILES	FLuc modulator	NPC1 promoter act	ELG1 genotoxic	Luc counter	Rab9 promoter act	SMN2 splice enh
COc1ccc(/C=C/c2nc(-c3ccccc3O)n[nH]2)cc1OC	12µM*	?	?	3%	?	?
CCc1ccc(NC(=O)c2cc(C(C)=O)n3ccccc23)cc1	15µM*	.	.	.	.	.
CC1(C)CC(=O)c2cnc(N3CCc4ccccc43)nc2C1	2.1µM*	2.8µM*	?	.	3.5µM*	.
COc1ccc(-c2nnc(SCC(=O)c3cc(C)n(Cc4cccs4)c3C)o2)cc1	?	-1%	5%	0%	3%	-13%
COc1ccc(CNC(=O)C2CCCN(C(=O)N3CCOc4ccccc43)C2)cc1 (centres undefined)	-17%	.	.	.	.	.
CC(C)(CNC(=O)c1sc2cc(Cl)ccc2c1Cl)N1CCOCC1	?	0%	16µM*	.	-4%	.
CC(=O)Nc1ccc(C(=O)CSc2nccc(=O)[nH]2)cc1	-11%	0%	6%	.	4%	.
Nc1ccc(N)c(Cl)c1	.	.	.	.	.	-10%
Cc1nn(-c2ccccc2)c(Cl)c1/C=N/NC(=O)c1ccn[nH]1	0.76µM*	0.22µM*	8.2µM*	.	1.1µM*	.
CC(=O)Nc1ccc(S(=O)(=O)N2CCN(c3cnn(C)c(=O)c3Cl)CC2)cc1	7%	-2%	-4%	3%	-1%	.
Fc1ccccc1-c1cc2ccccc2cn1	4.8µM*	?	?	.	-1%	.
CCCOc1ccc(CNC(=O)C2CCN(c3nc4ccccc4nc3C(F)(F)F)CC2)cc1	6%	.	.	.	.	.
O=C(Nc1ccccc1)c1ccc(-c2ccc(Br)cc2)o1	6µM*	19%	?	-6%	0%	?
CCc1ccc(-c2nn[nH]n2)cc1	13µM*	2%	9%	-3%	20%	6%
O=C(Nc1ccc(NS(=O)(=O)c2ccccc2)cc1)c1ccccc1	-2%	0%	6%	.	0%	.
